Assay results as given in PubChem BioAssay AID1159580 (chemical genetic matrix, 2015).
The campaign covered roughly 5,500 compounds. About 2,000 (36%) were called active. Not shown: some 18% with an inconclusive outcome. Cut-off read from the data, not from the text of the source: active = normalized growth mostly below about 0.91 (no sharp cut-off); inconclusive = no clear call, values can overlap the other calls; inactive = mostly above about 0.92. The list shows a part of the results.

Test: chemical genetic growth profiling, strain panel (AID 1159580);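 note: tested at 20 µM; growth read once vehicle control cultures reached saturation at 30 °C; 1 = growth at the plate median or of vehicle wells; lower values mean less growth of the strain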
Conditions: S. cerevisiae deletion strains, growth OD

Measured: normalized growth

CCCCOc1cc(CC2CNC(=O)N2)ccc1OC (stereo unspecified)
inactive: locus YAL021C, strain ccr4, hits give low values 0.939 | locus YAL026C, strain drs2, hits give low values 1 | locus YAL030W, strain snc1, hits give low values 1.01 | locus YAL040C, strain CLN3, hits give low values 1.08 | locus YBL061C, strain skt5, hits give low values 0.998 | locus YBR009C, strain hhf1, hits give low values 1.06 | locus YBR023C, strain chs3, hits give low values 0.992 | locus YBR171W, strain sec66, hits give low values 0.984 | locus YBR231C, strain swc5, hits give low values 1.01 | locus YBR279W, strain paf1, hits give low values 0.999 | locus YCL011C, strain gbp2, hits give low values 0.984 | locus YCL016C, strain dcc1, hits give low values 1 | locus YCL061C, strain MRC1 (second series), hits give low values 1 | locus YCL061C, strain MRC1, hits give low values 0.985 | locus YCL069W, strain vba3, hits give low values 0.994 | locus YCR088W, strain abp1, hits give low values 0.987 | locus YDL005C, strain med2, hits give low values 0.986 | locus YDL040C, strain nat1, hits give low values 0.999 | locus YDR001C, strain nth1, hits give low values 0.988 | locus YDR069C, strain doa4, hits give low values 1.01 | locus YDR137W, strain rgp1, hits give low values 0.971 | locus YDR150W, strain NUM1, hits give low values 1.01 | locus YDR159W, strain sac3, hits give low values 1.07 | locus YDR195W, strain ref2 0.992 | locus YDR297W, strain sur2, hits give low values 0.993 | locus YDR334W, strain swr1, hits give low values 0.968 | locus YDR335W, strain msn5, hits give low values 0.98 | locus YDR392W, strain spt3, hits give low values 0.975 | locus YEL003W, strain gim4, hits give low values 0.998 | locus YEL037C, strain rad23, hits give low values 0.994 | locus YEL061C, strain CIN8 (second series), hits give low values 0.981 | locus YER002W, strain NOP16, hits give low values 1.01 | locus YER015W, strain faa2, hits give low values 0.994 | locus YER016W, strain bim1, hits give low values 1.01 | locus YER111C, strain swi4, hits give low values 1.01 | locus YER155C, strain BEM2 (second series), hits give low values 1.04 | locus YFR010W, strain ubp6, hits give low values 0.994 | locus YGL167C, strain pmr1, hits give low values 1 | locus YGL173C, strain kem1, hits give low values 0.991 | locus YGL227W, strain vid30, hits give low values 1 | locus YGL240W, strain doc1, hits give low values 1.04 | locus YGL253W, strain hxk2, hits give low values 0.999 | locus YHR013C, strain ard1, hits give low values 0.979 | locus YHR027C, strain rpn1, hits give low values 0.992 | locus YHR030C, strain SLT2, hits give low values 0.97 | locus YHR079C, strain IRE1, hits give low values 0.973 | locus YHR142W, strain chs7, hits give low values 0.914 | locus YJL092W, strain hpr5, hits give low values 0.967 | locus YJL095W, strain BCK1 (second series), hits give low values 0.989 | locus YJL095W, strain BCK1, hits give low values 0.978 | locus YJL115W, strain asf1, hits give low values 0.99 | locus YJL129C, strain trk1, hits give low values 0.965 | locus YJL154C, strain vps35, hits give low values 0.993 | locus YJL164C, strain tpk1, hits give low values 0.972 | locus YJL166W, strain qcr8, hits give low values 0.996 | locus YJL187C, strain SWE1, hits give low values 0.998 | locus YJR066W, strain TOR1, hits give low values 0.935 | locus YJR075W, strain HOC1, hits give low values 1.01 | locus YKL160W, strain elf1, hits give low values 0.954 | locus YKR026C, strain gcn3, hits give low values 0.981 | locus YKR091W, strain srl3, hits give low values 0.989 | locus YLL001W, strain dnm1, hits give low values 0.988 | locus YLL026W, hits give low values 0.998 | locus YLL041C, strain sdh2, hits give low values 0.984 | locus YLR027C, strain aat2, hits give low values 0.982 | locus YLR113W, strain HOG1, hits give low values 0.978 | locus YLR221C, strain rsa3, hits give low values 0.971 | locus YLR258W, strain gsy2, hits give low values 1.02 | locus YLR262C, strain YPT6 (second series), hits give low values 1 | locus YLR320W, strain mms22, hits give low values 1.02 | locus YLR342W, strain FKS1, hits give low values 1 | locus YLR357W, strain rsc2, hits give low values 1.02 | locus YLR370C, strain arc18, hits give low values 0.978 | locus YLR384C, strain iki3, hits give low values 0.993 | locus YML120C, strain ndi1, hits give low values 0.968 | locus YMR058W, strain fet3, hits give low values 0.978 | locus YMR125W, strain sto1, hits give low values 1.02 | locus YMR129W, hits give low values 0.992 | locus YMR205C, strain PFK2, hits give low values 1.06 | locus YMR231W, strain pep5, hits give low values 1 | locus YNL071W, strain lat1, hits give low values 0.987 | locus YNL128W, strain TEP1, hits give low values 1.01 | locus YNL175C, strain NOP13, hits give low values 1.02 | locus YNL183C, strain NPR1, hits give low values 0.956 | locus YNL197C, strain WHI3, hits give low values 1.03 | locus YNL209W, strain ssb2, hits give low values 1 | locus YNL224C, strain SQS1, hits give low values 1.01 | locus YNL248C, strain rpa49, hits give low values 0.93 | locus YNL322C, strain KRE1 (second series), hits give low values 0.987 | locus YNL322C, strain KRE1, hits give low values 1.02 | locus YNR049C, strain mso1, hits give low values 0.992 | locus YOR001W, strain rrp6, hits give low values 0.951 | locus YOR070C, strain gyp1, hits give low values 1.01 | locus YOR080W, strain dia2, hits give low values 0.99 | locus YOR083W, strain WHI5 (second series), hits give low values 1 | locus YOR083W, strain WHI5, hits give low values 0.944 | locus YOR106W, strain vam3, hits give low values 0.958 | locus YOR231W, strain MKK1, hits give low values 0.976 | locus YOR265W, strain rbl2, hits give low values 0.998 | locus YOR270C, strain vph1, hits give low values 0.94 | locus YOR290C, strain snf2, hits give low values 0.987 | locus YPL051W, strain arl3, hits give low values 0.963 | locus YPL078C, strain atp4, hits give low values 0.921 | locus YPL106C, strain sse1, hits give low values 1.04 | locus YPL240C, strain hsp82, hits give low values 0.99 | locus YPL256C, strain CLN2, hits give low values 0.948
